Here are results for 40 compounds from PubChem BioAssay (EPA / NIEHS).

For orientation: AC50 means the concentration giving half of the maximal activity seen.

SMILES strings stand for the structures. Records with an inconclusive call do not appear. Calls of active or inactive are those of the source. Rule for the calls: active = hit-call score of the fitted dose curve at least 0.9, where 1 is the maximum; inconclusive = response in the unintended direction; inactive = score below 0.9.

Chain of Broad substrate specificity ATP-binding cassette transporter ABCG2 (Homo sapiens) (Q9UNQ0 whole entry, looked up): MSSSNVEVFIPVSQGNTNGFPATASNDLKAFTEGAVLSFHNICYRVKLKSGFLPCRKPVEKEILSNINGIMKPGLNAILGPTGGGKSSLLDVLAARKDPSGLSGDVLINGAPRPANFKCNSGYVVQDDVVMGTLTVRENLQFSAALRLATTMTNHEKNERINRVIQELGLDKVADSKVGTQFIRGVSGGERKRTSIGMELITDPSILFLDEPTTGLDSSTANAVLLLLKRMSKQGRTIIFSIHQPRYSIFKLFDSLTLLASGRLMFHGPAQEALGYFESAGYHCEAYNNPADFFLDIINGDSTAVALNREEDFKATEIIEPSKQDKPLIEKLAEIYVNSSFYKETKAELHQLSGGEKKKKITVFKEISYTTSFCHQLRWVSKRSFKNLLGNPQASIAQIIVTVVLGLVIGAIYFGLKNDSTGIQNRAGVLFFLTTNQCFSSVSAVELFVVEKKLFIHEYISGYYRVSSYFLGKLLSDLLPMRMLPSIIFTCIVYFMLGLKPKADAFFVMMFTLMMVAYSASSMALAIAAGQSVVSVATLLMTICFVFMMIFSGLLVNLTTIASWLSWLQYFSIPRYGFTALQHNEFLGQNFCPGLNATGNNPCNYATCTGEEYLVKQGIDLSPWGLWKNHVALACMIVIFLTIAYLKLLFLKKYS

Read-out in this experiment: Broad substrate specificity ATP-binding cassette transporter ABCG2 (Homo sapiens) (UniProt Q9UNQ0)
Briefly: CLD_ABCG2_48hr: CellzDirect (CLD) Gene Expression Assay for ABC Transporter (ABCG2) at 48 hours (AID 2283704).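 For AC50: potency for induction of ABCG2 mRNA above the DMSO baseline.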 As for the experimental part: CLD_48hr is a cell-based, multiplexed-readout assay that uses hepatocyte, a human liver primary cell, with measurements taken at 48 hours after chemical dosing in a 96-well plate.CLD_ABCG2_48hr is one of 16 assay component(s) measured or calculated from the CLD_48hr assay. It is designed to make measurements of mRNA induction, a form of inducible reporter, as detected with chemiluminescence signals by Quantitative Nuclease Protection Assay (qNPA) technology.Data from the assay component CLD_ABCG2_48hr was analyzed at the endpoint, CLD_ABCG2_48hr, in the positive analysis fitting direction relative to DMSO as the negative control and baseline of activity. Using a type of inducible reporter, gain-of-signal activity can be used to understand changes in the reporter gene as they relate to the gene ABCG2. Furthermore, this assay endpoint can be referred to as a primary readout. To generalize the intended target to other relatable targets, this assay endpoint is annotated to the transporter intended target family, where subfamily is ABC transporter.
Human hepatocyte cultures were treated daily for two consecutive days with fresh dosing solutions containing appropriate concentrations of the 320 ToxCast chemicals (chemical identities were blinded to CellzDirect and other ToxCast collaborators), vehicle control (0.2% DMSO), and positive control inducers as summarized in Table 1. Due to the large number of treatment groups and chemicals examined, the ToxCast chemicals were divided into two groups (spanning two independent cultures of hepatocytes from separate donor preparations (Hu778: ToxCast plates 1 and 2; Hu776: ToxCast plates 3 and 4). Each preparation of human hepatocyte cultures was treated with respective vehicle control, medium only control, set of six positive controls/reference chemicals for the five hepatic receptor pathways, and a subset of eight of the ToxCast chemicals (indoxacarb, pyrithiobac-sodium, norflurazon, cyhalofop-butyl, methomyl, thiram, acetochlor, and propiconazole). These replicate data, coupled with internal replicates designed within the blinded ToxCast chemical library, provided additional data to evaluate interindividual differences between hepatocyte preparations and their potential impact on chemical profiles.Cell morphology and integrity were evaluated using phase-contrast microscopy as an indicator of hepatocyte cell health (Tyson & Green, 1987). Cultures for each treatment group (i.e., media, vehicle [0.2% DMSO], positive control inducers [multiple concentrations], and the ToxCast chemicals [multiple concentrations]) were observed and cell morphology was assessed relative to vehicle control cultures at each harvest time point (0, 6, 24, or 48 h). […] Images were evaluated at the conclusion of the study to assess changes in cell integrity and account for the effects of chemical exposure on uncharacteristic changes in concentration-dependent gene expression profiles. The results from these determinations of apparent cytotoxicity were annotated (yes/no) alongside the corresponding qNPA data for reference.At the conclusion of each treatment period, hepatocyte cultures (96-well) were washed with 1 volume of HBSS, lysed by addition of 25 ul ArrayPlate lysis buffer (HTG, Tucson, AZ), and 70 ul/well of Denaturation Oil, denatured by incubation at 95C for 10 min, and frozen at approximately -70C until analysis by nuclease protection assay (qNPA) (Roberts et al., 2007). For qNPA analysis, cell lysates were thawed at 50C for approximately 30 min, qNPA probes were added, and samples were incubated at 95C for 10 min to begin the detection process by denaturing the target RNA, dissociating the duplexes and secondary structure hybridization. At the conclusion of the hybridization period, S1 nuclease reagent was added to each sample to digest all nonprotected nucleotides at 50C for 60-90 min. […]
Turning to `CCCCNC(=O)OCC#CI`, the compound was called inactive.

As for `N#Cc1cc(Br)c(O)c(Br)c1`, the compound was classed as inactive.

Regarding `COC(=O)N(OC)c1ccccc1COc1ccn(-c2ccc(Cl)cc2)n1`, the AC50 was 20 µM (active).

As for `CCOc1cc(Oc2ccc(C(F)(F)F)cc2Cl)ccc1[N+](=O)[O-]`, the compound was classed as inactive.

On to `CC1COC(Cn2cncn2)(c2ccc(Oc3ccc(Cl)cc3)cc2Cl)O1` (stereo not given), for which the outcome was inactive.

As for `C#CCOS(=O)OC1CCCCC1Oc1ccc(C(C)(C)C)cc1` (stereo not given), the call was inactive.

Turning to `C=CCC1=C(C)[C@@H](OC(=O)[C@@H]2[C@@H](C=C(C)C)C2(C)C)CC1=O`, the compound was classed as inactive.

Turning to `CC(C)C1(C)N=C(c2nc3ccccc3cc2C(=O)O)NC1=O` (stereo not given), the compound was classed as inactive.

`CCCN(CCC)c1c([N+](=O)[O-])cc(S(N)(=O)=O)cc1[N+](=O)[O-]`: the result was inactive.

As to `Oc1ccccc1-c1ccccc1`, the outcome was inactive.

As to `COC(=O)c1ccccc1C(=O)OC`, the compound was called inactive.

On to `O=C(Nc1ccccc1)Nc1ccnc(Cl)c1`, for which the result was inactive.

For `COc1nc(C)nc(NC(=O)NS(=O)(=O)c2ccccc2Cl)n1`, the call was inactive.

As for `N#Cc1nn(-c2c(Cl)cc(C(F)(F)F)cc2Cl)c(N)c1S(=O)C(F)(F)F` (stereo not given), the half-maximal activity concentration (AC50) is 31.6 µM (active).

Consider `CCCCOC(=O)c1ccccc1C(=O)OCCCC`, for which the result was inactive.

For the compound `COC(=O)C(C)Oc1ccc(Oc2ccc(Cl)cc2Cl)cc1` (stereo not given), the compound was called inactive.

Turning to `CCOC(=O)CC(SP(=S)(OC)OC)C(=O)OCC` (stereo not given), the compound was classed as inactive.

On to `O=C(O)COc1nc(Cl)c(Cl)cc1Cl`, for which the compound was classed as inactive.

For `COc1nc(C)nc(NC(=O)NS(=O)(=O)c2ccccc2CCC(F)(F)F)n1`, the call was inactive.

Consider `Cc1cc(Cl)ccc1OCC(=O)O`, for which the call was inactive.

Regarding `C=CC1(C)OC(=O)N(c2cc(Cl)cc(Cl)c2)C1=O` (stereo not given), the outcome was inactive.

Turning to `COC(=O)C=C(C)OP(=O)(OC)OC`, the compound was classed as inactive.

For `CCCCC(CC)COC(=O)c1ccccc1C(=O)OCC(CC)CCCC` (stereo not given), the compound was called inactive.

On to `O=C(O)c1nc(Cl)ccc1Cl`, for which the outcome was inactive.

Turning to `CO/C=C(/C(=O)OC)c1ccccc1Oc1cc(Oc2ccccc2C#N)ncn1`, the call was inactive.

Regarding `Fc1ccc(Oc2ccnc3cc(Cl)cc(Cl)c23)cc1`, the compound was called inactive.

Take `CNC(=S)S`: the call was inactive.

Take `CCCC1COC(Cn2cncn2)(c2ccc(Cl)cc2Cl)O1` (stereo not given): the compound was classed as inactive.

On to `COP(=S)(OC)Oc1nc(Cl)c(Cl)cc1Cl`, for which the compound was called inactive.

As to `CCc1nn(C)c(C(=O)NCc2ccc(C(C)(C)C)cc2)c1Cl`, the AC50 is 26.2 µM (active).

For `COP(N)(=O)SC` (stereo not given), the call was inactive.

For `Cc1c(F)c(F)c(COC(=O)C2C(/C=C(\Cl)C(F)(F)F)C2(C)C)c(F)c1F` (stereo not given), the compound was classed as inactive.

`C=CCC1=C(C)C(OC(=O)C2C(C=C(C)C)C2(C)C)CC1=O` (stereo not given): the result was inactive.

On to `CN(C)C(=S)SSC(=S)N(C)C`, for which the compound was called inactive.

For the compound `OC(c1ccc(Cl)cc1)(c1cncnc1)c1ccccc1Cl` (stereo not given), the concentration at half-maximal activity (AC50) is 33.4 µM (active).

Take `CCNc1nc(Cl)nc(NCC)n1`: the compound was called inactive.

Turning to `CC(C)Oc1cc(-n2nc(C(C)(C)C)oc2=O)c(Cl)cc1Cl`, the outcome was inactive.

`CC(C)(C)c1ccc(CSc2cnn(C(C)(C)C)c(=O)c2Cl)cc1`: the call was inactive.

`CS/C(C)=N/OC(=O)N(C)SN(C)C(=O)O/N=C(\C)SC`: the call was inactive.

On to `N#CC(CCc1ccc(Cl)cc1)(Cn1cncn1)c1ccccc1` (stereo not given), for which the compound was called inactive.
